ChEMBL document CHEMBL3433997, “St. Jude Leishmania screening dataset” (2016)

Each molecule was assayed against Glucose transporter (Leishmania mexicana) (UniProt O61059) (assay: ST_JUDE_LEISH: Cytotoxicity at 2uM final concentration against transgenic Leishmania Mexicana promastigotes LmGT2 that are glucose transport deficient and complemented with the L. Mexicana glucose transporter 2. Activity is measured by DNA content using SYBR green in vitro).
Format: functional

Going from `Cc1cc(N[C@@H](Cc2ccccc2)C(=O)NCc2cccs2)nc(NCCc2cccnc2)n1` to `CCNc1cc(C)nc(Nc2ccc(NC(=O)c3ccccc3Cl)cc2)n1`, the inhibition rises from 1.02% to 5.34%.

Going from `CS(=O)(=O)c1ccc(Nc2ncc(-c3ccc(S(C)(=O)=O)cc3)c(OCC(F)(F)F)n2)cc1` to `O=C(Cc1c[nH]cn1)Nc1cccc(-c2ccc(-c3nc4cc(C(F)(F)F)ccc4[nH]3)cc2)c1`, the inhibition falls from 3.17% to 1.97%.

First: CC1CCC(C(C)C)C(OC(=O)CSc2nnc3c(n2)[nH]c2ccccc23)C1 (configuration not stated)
Second: CC(C)Oc1ccc(C=CC(=O)Nc2noc3ccccc23)cc1
The inhibition of the first is lower: -0.42% for the first, 2.36% for the second.

First: Cc1cccc2nc(-c3ccc(-c4ccc(NC(=O)Nc5ccc(F)c(F)c5F)cc4)cc3)[nH]c12
Second: Cc1cnc(C(=O)Nc2cccc(-c3ccc(-c4nc5cc(C(F)(F)F)ccc5[nH]4)s3)c2)cn1
The inhibition of the first is higher: 7.14% for the first, 6.71% for the second.

Compared with `CN(C)CCNc1ncnc2c1[nH]c1ccc(Cl)cc12`, `CN(C)CCC=C1c2ccccc2Sc2c(O)cc(Cl)cc21` is lower in inhibition: 2.92% for the first, 1.71% for the second.

First: CC(C)CCN1CCCN(Cc2cccc(C(=O)Nc3ccc(C(C)(C)C)cc3)c2)CC1
Second: CC(C)CCN1CCC(Oc2cccc(NC(=O)c3ccc(C(F)(F)F)cc3)c2)CC1
The inhibition of the first is higher: 2.78% for the first, 1.09% for the second.

First: O=C(Nc1cccc(CN2CCN(Cc3ccc(O)cc3)CC2)c1)c1cc2ccccc2s1
Second: O=C(NCc1ccc(Cl)c(Cl)c1)c1ccc(C2CCCN(Cc3ccc4[nH]cnc4c3)C2)cc1 (configuration not stated)
The inhibition of the first is higher: 8.57% for the first, 6.17% for the second.

Compared with `O=C(Nc1ccc(C(F)(F)F)cc1)Nc1ccccc1N1CCNCC1`, `O=C(Nc1cccc(F)c1)N1CCC(NS(=O)(=O)c2ccc(Br)cc2)CC1` is lower in inhibition: 6.58% for the first, 2.63% for the second.

First: CNC(=O)c1cnc(Nc2ccc(N3CCOCC3)cc2)nc1Nc1cccc(OC)c1
Second: CC(C)c1ccc(OCC(O)CN(CCN2CCOCC2)C(=O)Nc2ccc(Br)cc2)cc1 (configuration not stated)
The inhibition of the first is lower: -2.23% for the first, 9.58% for the second.

First: O=C(c1ccc([N+](=O)[O-])o1)N1CCN(c2nc3c(Cl)cccc3s2)CC1
Second: Clc1ccccc1CN1CCC(NCc2cccc(-n3ccnc3)c2)CC1
The inhibition of the first is higher: 4.58% for the first, 1.16% for the second.

Compared with `O=C(Nc1ccc(NC2=NCCN2)cc1)c1ccc(C(=O)Nc2ccc(NC3=NCCN3)cc2)cc1`, `Cc1cc(OCC2CCN(c3ncc(C(=O)Nc4ccccc4)cc3Cl)CC2)ccc1F` is lower in inhibition: 6.75% for the first, 0.4% for the second.

First: Cc1ccc(O)cc1Nc1ccnc2cc(-c3ccccn3)ccc12
Second: Cc1nnsc1C(=O)Nc1cccc(-c2csc(-c3nc4ccccc4[nH]3)c2)c1
The inhibition of the first is higher: 3.28% for the first, 1.45% for the second.

First: CCCCOc1cc(CNCCCCCCNCc2cc(OCCCC)cc3ccccc23)c2ccccc2c1
Second: Cc1nccn1Cc1cc(C(C)(C)C)c(O)c(C(C)(C)C)c1
The inhibition of the first is lower: -2.17% for the first, 3.5% for the second.

Work on `CC(=O)N[C@@H]1c2cc(C(C)=O)ccc2OC(C)(C)[C@@H]1O` yielded an inhibition of -0.73%.
